Test results as given in the supplement of paper PMC10849652.
About 7,900 targets were measured; listed, in parts, are those with a hit and a random draw of the rest. About 0.6% of all pairs of compound and target were hits.

Each target was assayed with c1cc(OCCN2CCCCC2)cc(-c2n[nH]c3ccc(-c4nnc[nH]4)cc23)c1 (assay: log2 fold change, soluble protein after heating vs DMSO (PISA); higher = thermal stabilisation; K562 cells, 10 uM, 30 min; active = over 0.2 and 3.5 SD of the protein, either way, in both replicates (recomputed)).
Method in brief: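 K562 cells at 2×10^6 cells/mL were given 10 μM compound for 30 min. Aliquots then went through 3 min of heating across 48°C-58°C, were pooled, and were extracted in PBS with 0.5% NP-40 at 4°C, and the supernatant after 21,000xg for 90 min was quantified by TMTpro 16plex LC-MS/MS with channel sums equalised. Thermal stability relative to control samples, from duplicates, is given as log2 fold change.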

Sequence of UniProt Q9Y679 (Q9Y679 whole entry, looked up): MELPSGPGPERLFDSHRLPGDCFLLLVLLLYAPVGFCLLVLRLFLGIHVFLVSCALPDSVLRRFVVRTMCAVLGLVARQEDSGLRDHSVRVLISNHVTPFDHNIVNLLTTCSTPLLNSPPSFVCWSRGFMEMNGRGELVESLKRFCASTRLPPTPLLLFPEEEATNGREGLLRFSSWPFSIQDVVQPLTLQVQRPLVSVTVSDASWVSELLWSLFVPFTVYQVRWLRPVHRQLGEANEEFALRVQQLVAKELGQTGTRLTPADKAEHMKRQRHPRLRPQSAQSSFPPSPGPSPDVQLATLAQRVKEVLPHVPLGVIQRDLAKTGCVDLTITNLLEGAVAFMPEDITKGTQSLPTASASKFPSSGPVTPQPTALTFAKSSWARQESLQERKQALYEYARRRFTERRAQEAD
Sequence of UniProt Q96BI3 (Q96BI3 whole entry, looked up): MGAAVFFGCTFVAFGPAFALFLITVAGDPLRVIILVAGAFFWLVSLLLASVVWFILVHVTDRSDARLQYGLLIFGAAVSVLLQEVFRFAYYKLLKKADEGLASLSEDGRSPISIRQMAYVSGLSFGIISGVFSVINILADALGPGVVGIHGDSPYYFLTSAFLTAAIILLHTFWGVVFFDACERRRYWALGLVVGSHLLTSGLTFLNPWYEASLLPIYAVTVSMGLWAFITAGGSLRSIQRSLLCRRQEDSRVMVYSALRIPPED
Sequence of UniProt P02749 (P02749 whole entry, looked up): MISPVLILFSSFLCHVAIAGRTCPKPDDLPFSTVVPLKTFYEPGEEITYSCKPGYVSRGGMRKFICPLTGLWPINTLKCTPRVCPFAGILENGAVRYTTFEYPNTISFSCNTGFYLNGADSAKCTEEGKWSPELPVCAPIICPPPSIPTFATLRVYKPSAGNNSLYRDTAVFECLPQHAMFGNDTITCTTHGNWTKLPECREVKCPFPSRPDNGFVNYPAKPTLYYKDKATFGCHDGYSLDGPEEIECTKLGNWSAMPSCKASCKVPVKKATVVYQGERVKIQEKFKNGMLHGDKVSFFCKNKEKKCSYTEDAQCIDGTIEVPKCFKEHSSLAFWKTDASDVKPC
Sequence of UniProt P17707 (P17707 whole entry, looked up): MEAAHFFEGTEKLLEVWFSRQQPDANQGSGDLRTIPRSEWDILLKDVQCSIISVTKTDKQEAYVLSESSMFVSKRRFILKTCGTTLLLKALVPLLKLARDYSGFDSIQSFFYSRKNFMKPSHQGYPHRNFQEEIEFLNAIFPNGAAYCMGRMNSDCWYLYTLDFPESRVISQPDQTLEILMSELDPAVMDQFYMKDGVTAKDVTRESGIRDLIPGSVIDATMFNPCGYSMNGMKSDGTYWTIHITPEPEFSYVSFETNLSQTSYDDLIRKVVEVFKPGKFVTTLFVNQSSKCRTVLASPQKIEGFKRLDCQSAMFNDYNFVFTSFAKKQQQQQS
Sequence of UniProt Q8N6T3 (Q8N6T3 whole entry, looked up): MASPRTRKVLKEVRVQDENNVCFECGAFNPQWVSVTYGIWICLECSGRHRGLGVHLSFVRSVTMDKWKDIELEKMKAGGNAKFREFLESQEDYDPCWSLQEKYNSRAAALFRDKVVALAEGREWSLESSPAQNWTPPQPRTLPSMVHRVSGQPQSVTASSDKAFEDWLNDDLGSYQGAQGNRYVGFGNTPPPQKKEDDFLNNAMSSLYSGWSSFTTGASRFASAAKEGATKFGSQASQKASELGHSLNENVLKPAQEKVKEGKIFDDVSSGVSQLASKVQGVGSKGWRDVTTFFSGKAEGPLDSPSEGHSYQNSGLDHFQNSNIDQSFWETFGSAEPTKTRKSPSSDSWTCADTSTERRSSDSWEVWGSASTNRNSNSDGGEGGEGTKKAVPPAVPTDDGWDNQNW
Sequence of UniProt P42025 (P42025 whole entry, looked up): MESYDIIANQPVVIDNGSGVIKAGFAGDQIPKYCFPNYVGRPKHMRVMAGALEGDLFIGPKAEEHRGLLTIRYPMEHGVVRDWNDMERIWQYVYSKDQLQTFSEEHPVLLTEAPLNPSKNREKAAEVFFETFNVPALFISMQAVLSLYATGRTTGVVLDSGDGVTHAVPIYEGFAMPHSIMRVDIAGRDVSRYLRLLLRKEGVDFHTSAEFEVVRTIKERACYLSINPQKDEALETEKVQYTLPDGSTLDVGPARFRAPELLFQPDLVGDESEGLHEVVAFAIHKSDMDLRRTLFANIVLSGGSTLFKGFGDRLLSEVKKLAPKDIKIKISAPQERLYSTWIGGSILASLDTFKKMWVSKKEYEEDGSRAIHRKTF

log2 fold change, inactive:
ARFGAP1 (UniProt Q8N6T3) 0.035
ANK2 (UniProt Q01484) -0.019
ACTR1B (UniProt P42025) -0.004
AMD1 (UniProt P17707) -0.08
APOH (UniProt P02749) 0.006
APH1A (UniProt Q96BI3) 0.085
AUP1 (UniProt Q9Y679) -0.051
